The text below walks through data of PubChem BioAssay (NCATS).

Records with an inconclusive call do not appear. A number with no mark means an inactive call. Active and inactive are the calls of the source. The call rests on the fitted dose curve; in most records, active means well fitted curve in the direction sought with a large enough effect; inconclusive means small, poorly fitted or top-dose-only effect, or another doubt; inactive means no such curve, though single readings can be large; an effect the other way counts as inactive or inconclusive.

The nature of assay [1]: qHTS for Inhibitors of Plasmodium falciparum (CP250) proliferation (AID 504320).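 Further: plate controls were DMSO vehicle for no effect and 0.29 µM artemisinin control for full effect.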 The method, boiled down:
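Erythrocytes infected with P. falciparum line (0.3% parasitemia, 2.5% hematocrit final) incubated with compounds 72 h at 37 °C, 5% CO2; SYBR Green lysis buffer added, fluorescence read next day. Normalized to 0.29 uM artemisinin and DMSO.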
A general note: Quantitative high-throughput screening tests each substance at several concentrations.

Assay [2] has as its target Ubiquitin carboxyl-terminal hydrolase 1 (Homo sapiens) (UniProt O94782). Briefly: Inhibitors of USP1/UAF1: Pilot qHTS (AID 504865).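 Further: rhodamine fluorescence freed from ubiquitin-rhodamine substrate followed over time; top concentration of the series differs between compounds; on the % scale 0 is the no-effect control and ±100 the full control effect; nearly all actives have a fitted effect of over 35% in size.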 The method, boiled down: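 Enzyme-free wells gave the negative control, while test wells held 1nM USP1/UAF1 preincubated with compound for 15 min at room temperature. Ub-Rho at 150nM final started the reaction, and fluorescence at 480/540 nm was recorded kinetically.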

For assay [3], the target named is Luciferin 4-monooxygenase (Photinus pyralis) (UniProt P08659). Briefly: Biochemical firefly luciferase enzyme assay for NPC (AID 624030).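 Further: purified P. pyralis luciferase at 10 nM with luciferin and ATP substrate; 0% = DMSO and -100% = full luciferase inhibition by PTC124 control; nearly all actives have a fitted effect of over 70% in size.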 An outline of the steps: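 Direct inhibition of firefly luciferase enzyme (10 nM final, 50 mM Tris Acetate) assessed by luminescence within 5 minutes. Percent activity scaled between DMSO and PTC124 positive control, with concentration-effect curves classified by fit quality and response.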

The nature of assay [4]: qHTS profiling for inhibitors of Plasmodium falciparum proliferation (AID 504749).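 Further: 0% = DMSO vehicle and full inhibition = artemisinin control; nearly all actives have a fitted effect of over 60% in size.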 The conditions noted are these: P. falciparum in erythrocytes, SYBR Green DNA, 72 h, at 28.7 µM (top of the series). An outline of the steps: (§1)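 Three-day growth assay of blood-stage parasites in erythrocytes (0.3% parasitemia, 2.5% hematocrit) at 37 C, 5% CO2, quantified by SYBR Green DNA staining after overnight detergent lysis.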

Another assay deals with ATS189. The assay is described as above. Conditions: P. falciparum in erythrocytes, SYBR Green DNA, 72 h; series mostly up to 28.7 µM. The method, boiled down:
as §1

The next assay has as its system CP185. The description is as above. The conditions noted are these: P. falciparum in erythrocytes, SYBR Green DNA, 72 h; series mostly up to 28.7 µM. The method, boiled down:
as §1

Another assay concerns CP201. Described as above. Conditions: P. falciparum in erythrocytes, SYBR Green DNA, 72 h; series mostly up to 28.7 µM. An outline of the steps: as §1
Another assay has as its system CP238. Described as above. The conditions noted are these: P. falciparum in erythrocytes, SYBR Green DNA, 72 h; series mostly up to 28.7 µM. The method, boiled down:
as §1

The next assay concerns CP252. Described as above. The conditions noted are these: P. falciparum in erythrocytes, SYBR Green DNA, 72 h; series mostly up to 28.7 µM. The method, boiled down:
as §1

Another assay has as its system CP265. The assay is described as above. The conditions noted are these: P. falciparum in erythrocytes, SYBR Green DNA, 72 h; series mostly up to 28.7 µM. An outline of the steps: as §1
Another assay concerns CP286. Described as above. The conditions noted are these: P. falciparum in erythrocytes, SYBR Green DNA, 72 h; series mostly up to 28.7 µM. The method, boiled down:
as §1

Another assay has as its system CP305. Described as above. The conditions noted are these: P. falciparum in erythrocytes, SYBR Green DNA, 72 h; series mostly up to 28.7 µM. The method, boiled down:
as §1

In another assay the test system is CP325. Described as above. Conditions: P. falciparum in erythrocytes, SYBR Green DNA, 72 h; series mostly up to 28.7 µM. An outline of the steps: as §1
The subject of another assay is FAB9. The assay is described as above. Conditions: P. falciparum in erythrocytes, SYBR Green DNA, 72 h; series mostly up to 28.7 µM. The method, boiled down:
as §1

The next assay concerns PC15. Described as above. The conditions noted are these: P. falciparum in erythrocytes, SYBR Green DNA, 72 h; series mostly up to 28.7 µM. An outline of the steps:
as §1

For the next assay, the system named is PC49. Described as above. The conditions noted are these: P. falciparum in erythrocytes, SYBR Green DNA, 72 h; series mostly up to 28.7 µM. An outline of the steps: as §1

Chain of Luciferin 4-monooxygenase (Photinus pyralis) (P08659 whole entry, looked up): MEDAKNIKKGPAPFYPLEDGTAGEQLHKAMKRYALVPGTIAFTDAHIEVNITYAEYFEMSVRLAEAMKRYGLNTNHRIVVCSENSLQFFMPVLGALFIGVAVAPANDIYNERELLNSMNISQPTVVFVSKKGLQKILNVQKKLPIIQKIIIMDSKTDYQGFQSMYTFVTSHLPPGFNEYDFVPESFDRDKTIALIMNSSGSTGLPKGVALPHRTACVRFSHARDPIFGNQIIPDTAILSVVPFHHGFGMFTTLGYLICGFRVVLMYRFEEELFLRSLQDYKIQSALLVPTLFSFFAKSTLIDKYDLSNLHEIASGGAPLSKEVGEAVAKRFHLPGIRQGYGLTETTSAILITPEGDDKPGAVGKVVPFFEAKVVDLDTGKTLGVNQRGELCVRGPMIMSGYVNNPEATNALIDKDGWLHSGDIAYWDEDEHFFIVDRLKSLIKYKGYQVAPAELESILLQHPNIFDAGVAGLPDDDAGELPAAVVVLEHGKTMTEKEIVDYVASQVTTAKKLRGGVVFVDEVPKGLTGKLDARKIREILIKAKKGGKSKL
Chain of Ubiquitin carboxyl-terminal hydrolase 1 (Homo sapiens) (O94782 whole entry, looked up): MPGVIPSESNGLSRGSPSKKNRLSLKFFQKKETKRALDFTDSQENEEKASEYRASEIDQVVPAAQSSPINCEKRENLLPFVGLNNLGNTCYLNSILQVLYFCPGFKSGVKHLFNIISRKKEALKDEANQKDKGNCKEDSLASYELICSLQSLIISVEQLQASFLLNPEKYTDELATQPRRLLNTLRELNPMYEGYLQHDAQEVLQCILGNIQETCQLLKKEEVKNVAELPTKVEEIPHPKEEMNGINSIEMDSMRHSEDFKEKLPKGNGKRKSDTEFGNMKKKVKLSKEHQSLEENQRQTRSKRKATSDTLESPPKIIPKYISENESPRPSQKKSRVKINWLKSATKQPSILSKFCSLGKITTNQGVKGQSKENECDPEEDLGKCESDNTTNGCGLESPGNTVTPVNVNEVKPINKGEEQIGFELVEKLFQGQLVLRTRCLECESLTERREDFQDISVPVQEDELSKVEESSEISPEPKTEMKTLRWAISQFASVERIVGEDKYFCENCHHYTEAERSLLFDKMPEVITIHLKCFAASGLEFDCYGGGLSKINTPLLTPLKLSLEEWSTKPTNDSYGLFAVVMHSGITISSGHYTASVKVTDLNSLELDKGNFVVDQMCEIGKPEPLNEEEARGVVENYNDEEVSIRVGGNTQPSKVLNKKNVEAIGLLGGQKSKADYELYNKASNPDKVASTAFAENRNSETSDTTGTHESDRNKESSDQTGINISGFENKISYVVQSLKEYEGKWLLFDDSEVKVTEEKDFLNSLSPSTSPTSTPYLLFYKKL

On to `CC(=O)OC[C@H]1O[C@H](C#Cc2ccc(C)cc2C)C=C[C@H]1OC(C)=O`, for which the Potency entry in [1] is “inactive”.
Consider `CC(CCN1CCCCc2nc(C)c(C)cc21)=NO[C@@H](C)c1cn([C@H](CO)Cc2ccccc2)nn1`, for which, in assay [1], the Potency entry was “inactive”.
`CCN1C(=O)N(S(=O)(=O)c2ccc(C)cc2)[C@@H](c2ccccc2)C(C(=O)OC)=C1C`: the Potency result in assay [1] was “inactive”.
For the compound `COc1ccc([C@]23Cc4cc(C#N)ccc4[C@H](O2)c2c(cc(-c4ccccc4)oc2=O)O3)cc1`, in assay [1], the Potency result was “inactive”.
On the same count and under the same terms, in the case of `CCCCCCC#C[C@@H]1C=C[C@H](OC(C)=O)[C@@H](COC(C)=O)O1` it was “inactive”; in that of `CCCCS(=O)(=O)N1CCc2nc(COc3ccccc3)c3c(c2C1)CO[C@@H](C)C3`, “inactive”; in that of `C=C(C(C)=O)C(O)c1ccc2ccccc2c1` (configuration not stated), “inactive”.
On to `CNCC(=O)NC(CCCN=C(N)N)C(=O)NC(C(=O)NC(Cc1ccc(O)cc1)C(=O)NC(C(=O)NC(Cc1cnc[nH]1)C(=O)N1CCCC1C(=O)NC(C)C(=O)O)C(C)C)C(C)C` (configuration not stated), for which the Potency entry (in assay [2]; in assay [3]; in the assay on ATS189; with CP185; in the assay with CP201; in the assay with CP238) was “inactive” throughout. Besides, the Potency result in the assay with CP252, in the assay on CP265, in the assay with CP286, in the assay with CP305, in the assay on CP325 and in the assay on FAB9 was “inactive” in each case. In addition, the Potency result in the assay on PC15 and with PC49 was “inactive” throughout. Besides, the activity, negative = inhibition is 15.8% in assay [4] (parasite line A) and 17.4% in assay [4] (parasite line B).
Consider `CC(N)C(=O)NCC(=O)NC1CSSCC(C(=O)O)NC(=O)C(CO)NC(=O)C(C(C)O)NC(=O)C(Cc2ccccc2)NC(=O)C(C(C)O)NC(=O)C(CCCCN)NC(=O)C(Cc2c[nH]c3ccccc23)NC(=O)C(Cc2ccccc2)NC(=O)C(Cc2ccccc2)NC(=O)C(CC(N)=O)NC(=O)C(CCCCN)NC1=O` (configuration not stated), for which the Potency result (in assay [2]; in [3]; in the assay with ATS189; in the assay on CP185; in the assay on CP201; in the assay on CP238) was “inactive” throughout. In addition, the Potency entry in the assay on CP252, in the assay on CP265, in the assay with CP286, in the assay with CP305, in the assay on CP325 and with FAB9 was “inactive” in each case. For the same compound, the Potency entry in the assay on PC15 and in the assay with PC49 was “inactive” throughout. Moreover, the activity, negative = inhibition in [4] (parasite line A) is 12%; in [4] (parasite line B), 4.8%.
Take `CC(C)C[C@H](NC(=O)[C@@H](Cc1c[nH]c2ccccc12)NC(=O)[C@@H](Cc1ccc(O)cc1)NC(=O)[C@@H](CO)NC(=O)[C@@H](Cc1c[nH]c2ccccc12)NC(=O)C(Cc1cnc[nH]1)NC(=O)C1CCC(=O)N1)C(=O)N[C@@H](CCCN=C(N)N)C(=O)N1CCC[C@@H]1C(=O)NCC(N)=O` (some centres not stated): the Potency entry (in [2]; in assay [3]; in the assay with ATS189; in the assay with CP185; in the assay with CP201; in the assay with CP238) was “inactive” each time. In addition, the Potency result in the assay with CP252, in the assay on CP265, with CP286, with CP305, in the assay with CP325 and in the assay with FAB9 was “inactive” each time. Also, the Potency result in the assay on PC15 and in the assay with PC49 was “inactive” throughout. The activity, negative = inhibition in [4] (parasite line A) was 17.3%; in assay [4] (parasite line B) it was 2.16%.
For the compound `CCCCc1cc2c(cn1)=C(OC(=O)c1ccc(Cl)nc1)C(C)(OC(=O)CC)C(=O)C=2` (configuration not stated), the Potency entry in assay [1] was “inactive”.
Same read-out and setting: in the case of `COC(=O)CC1c2ccccc2C=C(/C=C/c2ccc3c(c2)OCO3)N1C(=O)OC` (configuration not stated) it was “inactive”; in that of `COC/C=C/C1=CC2=CC(=O)C(C)(OC(=O)c3cnc4ccccc4n3)C(=O)C2=CN1c1ccc(OC)cc1` (configuration not stated), “inactive”.
With `CC(C)Nc1oc(-c2ccccc2)nc1C=Cc1ccccc1`, the Potency result in assay [1] was “inactive”.
Take `CCOC(=O)NN=C1C[C@@H](O)[C@@H](O)[C@@H]2[C@H]3C(=O)N(CC)C(=O)[C@@H]3CC[C@@H]12`: the Potency entry in assay [1] is “inactive”.
On the same count and under the same terms, the same measure for `COC(=O)c1ccccc1S(=O)(=O)N1CCc2nc(-c3ccccc3)c3c(c2C1)CO[C@@H](C)C3`: “inactive”.
For `COc1ccc([C@]23Cc4cc(OC)c(OC)cc4[C@H](O2)c2c(c4ccccc4oc2=O)O3)cc1`, the Potency entry in assay [1] was “inactive”.
Consider `COC(=O)C1=C(C(=O)OC)[C@@H]2Nc3ccccc3[C@@]23C[C@@H](C(=O)OC)N(C(=O)C2CCC2)C3=N1`, for which, in assay [1], the Potency result is “inactive”.
Same read-out and setting: the same measure for `CCOC(=O)OC[C@H]1O[C@H](C#Cc2ccccc2)C=C[C@H]1OC(=O)OCC`: “inactive”; for `O=C1C=CC2(OCCCO2)C(Br)=C1CO`: “inactive”.
As to `COC(=O)C1=C(C(=O)OC)[C@@H]2N(C)c3ccc(OC)cc3[C@@]23C[C@@H](C(=O)OC)N(S(=O)(=O)c2ccc(C#N)cc2)C3=N1`, the Potency entry in [1] was “inactive”.
Turning to `C[C@H]1Cc2c(COc3ccccc3)nc3c(c2CO1)CN(S(=O)(=O)c1ccc(Cl)c2nonc12)CC3`, the Potency result in assay [1] was “inactive”.
On the same count and under the same terms, the same measure for `C[C@@H]1CC[C@H]2C(=O)N(Cc3ccccc3)C[C@H](O)CN2[C@H]1c1ccc(Br)cc1`: “inactive”; for `COC(=O)C(C(=O)OC)C1c2ccccc2C=C(C)N1C(=O)OC` (configuration not stated): “inactive”; for `COc1ccc(C=CC2=CC3(C)CC2(C)C(c2ccc(OC)cc2)CC3=O)cc1` (configuration not stated): “inactive”.
Turning to `CCN(CC)CCCN1C=C2C(=O)C(C)(OC(=O)c3cccs3)C(=O)C=C2C=C1CCCC(=O)OC` (configuration not stated), in assay [1], the Potency entry is “inactive”.
With `COc1cc2c(cc1OC)[C@@H]1O[C@](CCCCN3C(=O)c4ccccc4C3=O)(C2)OC2=C1C(=O)CCC2`, the Potency result in assay [1] was “inactive”.
